About 2,000 (36%) of roughly 5,500 compounds were called active. Inconclusive results (about 18%) are left out. Rule as the data show it: active = normalized growth mostly below about 0.91 (no sharp cut-off); inconclusive = no clear call, values can overlap the other calls; inactive = mostly above about 0.92. This is one part of the list.
Test: chemical genetic growth profiling, strain panel (AID 1159580);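 also: tested at 20 µM; growth read once vehicle control cultures reached saturation at 30 °C; 1 = growth at the plate median or of vehicle wells; lower values mean less growth of the strain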
Conditions: growth OD

Measured: normalized growth

CC(C)=CCc1c2c(c3occ(-c4ccc(O)c(O)c4)c(=O)c3c1O)C=CC(C)(C)O2
active: S. cerevisiae deletion strains, locus YKL009W, strain mrt4, active compounds read low 0.867 | S. cerevisiae deletion strains, locus YKR001C, strain vps1, active compounds read low 0.578 | S. cerevisiae deletion strains, locus YLR039C, strain RIC1, active compounds read low 0.235 | S. cerevisiae deletion strains, locus YLR058C, strain SHM2, active compounds read low 0.239 | S. cerevisiae deletion strains, locus YLR221C, strain rsa3, active compounds read low 0.905 | S. cerevisiae deletion strains, locus YLR262C, strain YPT6, active compounds read low 0.298 | S. cerevisiae deletion strains, locus YLR268W, strain sec22, active compounds read low 0.495 | S. cerevisiae deletion strains, locus YLR330W, strain CHS5, active compounds read low 0.36 | S. cerevisiae deletion strains, locus YLR342W, strain FKS1 (second series), active compounds read low 0.195 | S. cerevisiae deletion strains, locus YLR371W, strain rom2, active compounds read low 0.447 | S. cerevisiae deletion strains, locus YLR418C, strain cdc73, active compounds read low 0.252 | S. cerevisiae deletion strains, locus YML016C, strain PPZ1, active compounds read low 0.174 | S. cerevisiae deletion strains, locus YML032C, strain rad52, active compounds read low 0.812 | S. cerevisiae deletion strains, locus YML124C, strain tub3, active compounds read low 0.849 | S. cerevisiae deletion strains, locus YMR058W, strain fet3, active compounds read low 0.755 | S. cerevisiae deletion strains, locus YMR223W, strain ubp8, active compounds read low 0.72 | S. cerevisiae deletion strains, locus YMR307W, strain GAS1, active compounds read low 0.396 | S. cerevisiae deletion strains, locus YNL067W, strain RPL9B, active compounds read low 0.427 | S. cerevisiae deletion strains, locus YNL128W, strain TEP1, active compounds read low 0.202 | S. cerevisiae deletion strains, locus YNL153C, strain GIM3, active compounds read low 0.388 | S. cerevisiae deletion strains, locus YNL209W, strain ssb2, active compounds read low 0.883 | S. cerevisiae deletion strains, locus YNL233W, strain BNI4, active compounds read low 0.401 | S. cerevisiae deletion strains, locus YNL307C, strain MCK1, active compounds read low 0.546 | S. cerevisiae deletion strains, locus YNL322C, strain KRE1, active compounds read low 0.339 | S. cerevisiae deletion strains, locus YNR052C, strain pop2, active compounds read low 0.682 | S. cerevisiae deletion strains, locus YOL006C, strain TOP1, active compounds read low 0.142 | S. cerevisiae deletion strains, locus YOL147C, strain pex11, active compounds read low 0.634 | S. cerevisiae deletion strains, locus YOR061W, strain CKA2, active compounds read low 0.257 | S. cerevisiae deletion strains, locus YOR069W, strain VPS5, active compounds read low 0.546 | S. cerevisiae deletion strains, locus YOR106W, strain vam3, active compounds read low 0.856 | S. cerevisiae deletion strains, locus YOR136W, strain idh2, active compounds read low 0.837 | S. cerevisiae deletion strains, locus YOR144C, strain elg1, active compounds read low 0.723 | S. cerevisiae deletion strains, locus YOR184W, strain ser1, active compounds read low 0.548 | S. cerevisiae deletion strains, locus YOR316C, strain cot1, active compounds read low 0.848 | S. cerevisiae deletion strains, locus YPL051W, strain arl3, active compounds read low 0.913 | S. cerevisiae deletion strains, locus YPL055C, strain LGE1, active compounds read low 0.203 | S. cerevisiae deletion strains, locus YPR163C, strain tif3, active compounds read low 0.735 | S. cerevisiae deletion strains, locus YPR167C, strain met16, active compounds read low 0.739 | S. cerevisiae deletion strains, strain wtn01, active compounds read low 0.533 | S. cerevisiae strains, strain wild type, active compounds read low 0.173
inactive: S. cerevisiae deletion strains, locus YKL068W, active compounds read low 1 | S. cerevisiae deletion strains, locus YKL085W, strain MDH1 (second series), active compounds read low 0.947 | S. cerevisiae deletion strains, locus YKL085W, strain MDH1, active compounds read low 0.947 | S. cerevisiae deletion strains, locus YKL160W, strain elf1, active compounds read low 0.957 | S. cerevisiae deletion strains, locus YKR026C, strain gcn3, active compounds read low 0.994 | S. cerevisiae deletion strains, locus YKR091W, strain srl3, active compounds read low 0.997 | S. cerevisiae deletion strains, locus YLL001W, strain dnm1, active compounds read low 0.959 | S. cerevisiae deletion strains, locus YLL026W, active compounds read low 0.985 | S. cerevisiae deletion strains, locus YLL041C, strain sdh2, active compounds read low 0.993 | S. cerevisiae deletion strains, locus YLR027C, strain aat2, active compounds read low 0.935 | S. cerevisiae deletion strains, locus YLR102C, strain apc9, active compounds read low 0.957 | S. cerevisiae deletion strains, locus YLR113W, strain HOG1, active compounds read low 0.868 | S. cerevisiae deletion strains, locus YLR258W, strain gsy2, active compounds read low 0.935 | S. cerevisiae deletion strains, locus YLR262C, strain YPT6 (second series), active compounds read low 0.995 | S. cerevisiae deletion strains, locus YLR320W, strain mms22, active compounds read low 0.931 | S. cerevisiae deletion strains, locus YLR342W, strain FKS1, active compounds read low 0.959 | S. cerevisiae deletion strains, locus YLR357W, strain rsc2, active compounds read low 0.873 | S. cerevisiae deletion strains, locus YLR370C, strain arc18, active compounds read low 0.947 | S. cerevisiae deletion strains, locus YLR384C, strain iki3, active compounds read low 0.98 | S. cerevisiae deletion strains, locus YML120C, strain ndi1, active compounds read low 0.956 | S. cerevisiae deletion strains, locus YMR078C, strain ctf18, active compounds read low 0.929 | S. cerevisiae deletion strains, locus YMR125W, strain sto1, active compounds read low 1.01 | S. cerevisiae deletion strains, locus YMR129W, active compounds read low 0.981 | S. cerevisiae deletion strains, locus YMR205C, strain PFK2, active compounds read low 0.957 | S. cerevisiae deletion strains, locus YMR231W, strain pep5, active compounds read low 0.984 | S. cerevisiae deletion strains, locus YNL071W, strain lat1, active compounds read low 0.942 | S. cerevisiae deletion strains, locus YNL183C, strain NPR1, active compounds read low 0.885 | S. cerevisiae deletion strains, locus YNL248C, strain rpa49, active compounds read low 1 | S. cerevisiae deletion strains, locus YNL250W, strain rad50, active compounds read low 0.966 | S. cerevisiae deletion strains, locus YNL271C, strain bni1, active compounds read low 0.943 | S. cerevisiae deletion strains, locus YNL298W, strain CLA4, active compounds read low 0.922 | S. cerevisiae deletion strains, locus YNL322C, strain KRE1 (second series), active compounds read low 0.969 | S. cerevisiae deletion strains, locus YNR049C, strain mso1, active compounds read low 0.985 | S. cerevisiae deletion strains, locus YOL012C, strain htz1 0.238 | S. cerevisiae deletion strains, locus YOR001W, strain rrp6, active compounds read low 0.952 | S. cerevisiae deletion strains, locus YOR070C, strain gyp1, active compounds read low 0.951 | S. cerevisiae deletion strains, locus YOR080W, strain dia2, active compounds read low 0.961 | S. cerevisiae deletion strains, locus YOR083W, strain WHI5, active compounds read low 0.937 | S. cerevisiae deletion strains, locus YOR231W, strain MKK1, active compounds read low 0.917 | S. cerevisiae deletion strains, locus YOR265W, strain rbl2, active compounds read low 0.977 | S. cerevisiae deletion strains, locus YOR270C, strain vph1, active compounds read low 0.925 | S. cerevisiae deletion strains, locus YOR290C, strain snf2, active compounds read low 0.93 | S. cerevisiae deletion strains, locus YPL078C, strain atp4, active compounds read low 0.957 | S. cerevisiae deletion strains, locus YPL106C, strain sse1, active compounds read low 0.919 | S. cerevisiae deletion strains, locus YPL240C, strain hsp82, active compounds read low 0.984 | S. cerevisiae deletion strains, locus YPL256C, strain CLN2, active compounds read low 0.921 | S. cerevisiae deletion strains, locus YPR119W, strain clb2, active compounds read low 0.965 | S. cerevisiae deletion strains, locus YPR141C, strain kar3, active compounds read low 0.985
